Cruzain noTriton – cruzain (T. cruzi) inhibition without detergent; P25779; 200,000 tested, 2.3% active; AID 1476; purified cruzain, Z-FR-AMC fluorescence, no detergent; Potency, µM, for the others: max response, negative = inhibition, usual class: inhibitors;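 also: plate controls were enzyme without inhibitor for no effect and buffer without enzyme for full effect; nearly all actives have a fitted effect of over 40% in size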
Target sequence (P25779 123-467 limits assumed): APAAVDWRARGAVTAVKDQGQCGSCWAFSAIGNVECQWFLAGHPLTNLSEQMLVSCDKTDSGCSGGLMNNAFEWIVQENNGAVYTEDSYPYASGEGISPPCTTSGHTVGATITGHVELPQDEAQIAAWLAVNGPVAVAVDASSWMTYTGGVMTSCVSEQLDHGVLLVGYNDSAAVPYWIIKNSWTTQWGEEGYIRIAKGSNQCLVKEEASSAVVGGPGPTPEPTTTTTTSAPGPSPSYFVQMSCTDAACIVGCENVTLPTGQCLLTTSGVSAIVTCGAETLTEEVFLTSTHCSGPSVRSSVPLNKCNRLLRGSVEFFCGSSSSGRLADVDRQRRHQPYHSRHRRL
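Detergent-free condition (0.00005% Triton X-100) in acetate buffer pH 5.5 with DTT. 1.5 nM enzyme and compound were pre-mixed 15 min, then 2 uM Z-FR-AMC substrate added; reaction progress from fluorescence change between first and third reads (60 s).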
Cruzain Triton – inhibitors of Trypanosoma cruzi cruzain with detergent. Potency, µM, for the others: max response, negative = inhibition, most hits filed as inhibitors. purified cruzain, Z-FR-AMC fluorescence, 0.01% Triton. AID 1478. 200,000 tested, 0.43% active;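 also: plate controls were neutral wells for no effect and buffer without enzyme for full effect; nearly all actives have a fitted effect of over 40% in size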
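Enzyme 1.5 nM, Z-FR-AMC 2 uM, NaOAc 100 mM pH 5.5, DTT 5 mM, Triton X-100 0.01%; 15 min RT compound preincubation; kinetic ex360/em450, 60 s delta.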
Numbers without * were called inactive; ? = inconclusive. Sampled rows, rich in hits. Any-hit rate of the full collection: about 2.5%. Calls follow the shape of the dose curve; as a rule, active = well fitted curve in the direction sought with a large enough effect; inconclusive = small, poorly fitted or top-dose-only effect, or another doubt; inactive = no such curve, though single readings can be large; an effect the other way counts as inactive or inconclusive. Potency is read from the fitted curve at half-maximal effect.

SMILES	Cruzain noTriton	Cruzain Triton
Cc1c(Cl)cnc(NC(=O)COC(=O)c2cc3c(s2)CCC(C)C3)c1Cl (configuration not stated)	?	-1%
CCN(CC)c1ccc(C=C(c2nnnn2-c2ccc(C)cc2)c2nnnn2-c2ccc(C)cc2)cc1	32µM*	-5%
Cc1cccc(-n2c3nc(=O)[nH]c(=O)c-3cc3c(Cl)cccc32)c1C	-17%	-8%
CC1Cc2cc(-c3csc(NC(=O)Cc4ccccc4)n3)ccc2N1S(C)(=O)=O (configuration not stated)	?	6%
O=[N+]([O-])c1ccc(N2N=C(c3ccco3)CC2c2ccccc2)cc1 (configuration not stated)	13µM*	-7%
CCOC(=O)CSc1nc2ccccc2c(=O)n1Cc1ccco1	1%	-5%
CCOCCCNC(=O)c1ccc2c(c1)NC(=O)C(CS(=O)(=O)Cc1ccc(F)cc1Cl)N2 (configuration not stated)	-3%	2%
COc1ccc(C(=O)NCC(c2ccc(N(C)C)cc2)N2CCc3ccccc32)cc1OC (configuration not stated)	?	-8%
CCc1ccc(Cn2c(CNS(=O)(=O)c3ccc(Cl)s3)nc3cccnc32)cc1	-2%	-3%
COC(=O)c1cc(-c2ccc(Br)cc2)on1	-14%	1%
COc1ccc(-c2noc(-c3ccc(N4CCOCC4)c([N+](=O)[O-])c3)n2)cc1OC	12%	-4%
Clc1ccc(-c2nnc(SCc3nc4ccccc4[nH]3)o2)c(Cl)c1	3%	6.3µM*
Cc1cccc(C(=O)Nc2ccc(C(=O)OCc3cc(=O)n4nc(CC(C)C)sc4n3)cc2)c1	-7%	1%
COc1ccc(CC(=O)Nc2nc(-c3cccc([N+](=O)[O-])c3)cs2)cc1	20µM*	1%
COc1ccc([N+](=O)[O-])cc1NC(=O)Nc1ccccc1	0%	-8%
COC(=O)c1ccc(Sc2ccc(C)cc2)c(N)c1	-5%	-1%
COc1ccc(C)cc1NC(=O)C(OC(=O)c1ccc([N+](=O)[O-])o1)c1ccccc1 (configuration not stated)	?	-8%
Cc1ccc(-n2c(CCC(=O)O)ccc2-c2cccs2)cc1Cl	15%	0%
S=C([S-])NCCNC(=S)[S-].[Zn+2]	?	32µM*
N#C/C(=C\c1ccc(-c2ccccc2)cc1)c1nc(-c2ccco2)cs1	?	-7%
CN(Cc1c(O)ccc2c1oc(=O)c1ccccc12)C1CCCCC1	-26%	-20%
COc1cccc(C(=O)NCC(=O)OCC(=O)Nc2cc(OC)c([N+](=O)[O-])cc2C)c1	?	22µM*
N=c1c(S(=O)(=O)c2ccccc2)cc2c(=O)n3ccccc3nc2n1CC1CCCO1 (configuration not stated)	?	32µM*
CN(C)CCn1c(=O)n(Cc2ccco2)c(=O)c2c3c(sc21)CCCCC3	5%	5%
Cc1cccc(C(=O)Nc2nnc(S(=O)(=O)N3CCCc4ccccc43)s2)c1	-4%	-2%
SMILES	Cruzain noTriton	Cruzain Triton
O=C(CSc1nnc(-c2ccc(F)cc2)c2ccccc12)Nc1c(F)cccc1F	16µM*	-7%
CC(C)(C)OC(=O)N1CCC(c2c(C(=O)N3CCN(c4ccccn4)CC3)cnn2-c2cccc(F)c2)CC1	-9%	0%
COc1ccc(NC(=O)Cn2c(=O)n(Cc3nc(-c4ccccc4)no3)c(=O)c3cc4c(cc32)OCO4)c(OC)c1	16%	-2%
CCOc1ccc(NC(=O)Cn2cc(S(=O)(=O)N3CCN(c4ccccc4F)CC3)c3ccccc3c2=O)cc1	16µM*	-2%
Cc1cccc(CNC(=O)C2CCN(c3nc4ccc(Cl)cc4[nH]3)CC2)c1	-9%	-5%
O=C(O)COc1cccc(-c2ocnc2-c2nc(-c3ccccc3)c(-c3ccccc3)o2)c1	7.9µM*	4%
COc1ccc(-c2cc(C(F)(F)F)n3nc(C(=O)Nc4sc5c(c4C(=O)OC(C)C)CCC(C)C5)cc3n2)cc1 (configuration not stated)	3%	-1%
CCOC(=O)c1c(NC(=O)CN2C(=O)NC3(CCCCCC3)C2=O)sc(C)c1-c1ccc(C)cc1	?	-4%
CCOc1ccccc1NC(=O)Nc1ccc2nc(N3CCN(C)CC3)cc(C)c2c1	-2%	-6%
CN1CCN(c2nc3c(c(=O)n(C)c(=O)n3C)n2C)CC1	-4%	0%
O=C(COc1ccccc1)NC1CCCCC1	2%	-2%
CC(=O)NCCNC(=O)[C@H](Cc1ccccc1)NC(=O)c1cccs1	2%	4%
Cc1ccc(-c2nc3scc(CCNC(=O)Cc4ccc(Cl)cc4)n3n2)cc1	-4%	0%
CCOC(=O)/C=c1\s/c(=C\c2ccc(-c3ccccc3)cc2)c(=O)n1CC(=O)NCc1ccc2c(c1)OCO2	2.5µM*	-3%
CC(=O)Nc1ccc(OC(=O)c2cc3cc(Br)cc(Br)c3oc2=O)cc1	20µM*	-1%
CCc1nn(CC(=O)NCCc2ccc(OC)cc2OC)c(=O)c2cc3c(OC)cccc3n12	-8%	0%
COc1ccc(/C=N/NC(=O)c2nn(-c3ccc(Cl)cc3)c(=O)c3c(N)scc23)cc1	13µM*	-6%
CC(=O)c1cccc(NC(=O)c2ccc(-n3c(C)nnc3C)cc2)c1	-4%	0%
